Measured values taken from PubChem BioAssay.

target: Torsin-1A-interacting protein 1 (Homo sapiens) (UniProt Q5JTV8); test: compound microarray binding of lysate hLAP1 – cell lysate, small-molecule microarray, COS7 lysate, 635/667 nm fluorescence, primary screen (AID 1116); settings: 635 nm fluorescence, higher = more signal
Sequence (Q5JTV8 whole entry, looked up): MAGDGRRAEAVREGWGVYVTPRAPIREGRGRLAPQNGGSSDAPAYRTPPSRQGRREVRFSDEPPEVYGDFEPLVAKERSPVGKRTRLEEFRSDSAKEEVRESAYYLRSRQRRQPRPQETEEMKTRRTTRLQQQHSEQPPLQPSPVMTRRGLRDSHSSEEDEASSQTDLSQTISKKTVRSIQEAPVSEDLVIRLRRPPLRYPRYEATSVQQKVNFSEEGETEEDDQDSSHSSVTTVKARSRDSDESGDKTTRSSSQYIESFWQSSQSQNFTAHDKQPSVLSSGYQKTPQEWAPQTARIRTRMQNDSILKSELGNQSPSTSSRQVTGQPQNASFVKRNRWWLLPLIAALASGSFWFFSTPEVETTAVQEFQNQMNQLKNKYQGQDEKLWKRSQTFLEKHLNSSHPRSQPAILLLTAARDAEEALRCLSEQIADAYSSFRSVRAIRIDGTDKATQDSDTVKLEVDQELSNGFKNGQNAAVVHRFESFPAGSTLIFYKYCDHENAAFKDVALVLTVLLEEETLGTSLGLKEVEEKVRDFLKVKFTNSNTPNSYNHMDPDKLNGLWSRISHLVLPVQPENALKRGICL

| SMILES | composite z-score |
| --- | --- |
| CCCN1C(=O)[C@@]2(CCC(=O)OC(C)(C)C)N=C(c3ccc(OCCCO)cc3)O[C@H]2c2ccccc21 | 0.816 |
| O=C(O)[C@H]1C[C@H]2C(=O)NCC(=O)N2[C@H]1c1ccc(O)cc1 | 0.519 |
| CC(C)c1ccc(NN2C(C(O)c3ccc(N(C)C)cc3)C=CC3C(=O)N(c4ccccc4)C(=O)C32)cc1 (stereo not given) | 0.488 |
| CCC[C@@H]1C=C(C(=O)O)[C@H](c2ccc(C)cc2)N1S(=O)(=O)c1ccc(C)cc1 | 0.959 |
| CC(C)c1ccc(NN2C(C(O)c3c(F)cccc3Cl)C=CC3C(=O)N(c4ccccc4)C(=O)C32)cc1 (stereo not given) | 0.47 |
| CC(C)=CCCC(C)=CC(O)C1C=CC2C(=O)N(c3ccccc3)C(=O)C2N1Nc1ccccc1 (stereo not given) | 1.03 |
| COCC1=C2[C@@H](CCc3ccccc3)OB(O)C[C@@H]2[C@@H]2C(=O)N(Cc3ccccc3)C(=O)[C@@H]2C1 | -0.448 |
| COC(=O)[C@@]1(Cc2ccc(OC)cc2)[C@H]2c3cc(C(=O)N4CCCC4)n(CCc4c[nH]c5cc(F)ccc45)c3C[C@H]2CN1C(=O)c1ccccc1 | 2.94 |
| CC(C)N1CC=CC23O[C@@H]4C=CCOC(=O)[C@@H]4[C@H]2C(=O)N(CCO)[C@@H]3C1=O (stereo not given in full) | 0.0566 |
| COC(=O)C(CC#Cc1ccc2c(c1)[C@]1(C(=O)N2)[C@H](c2ccc(OCCO)cc2)N2[C@H](c3ccccc3)[C@H](c3ccccc3)OC(=O)[C@H]2[C@@H]1C(=O)NC[C@H](O)c1ccccc1)C(=O)OC | -0.585 |
| CC(C)NC(=O)[C@@]1(Cc2ccccc2I)c2ccccc2C(=O)N(Cc2ccccc2)[C@H]1c1ccc(CO)cc1 | 0.568 |
| CCOC(=O)C[C@H]1[C@H](OC(=O)Cc2ccc3c(c2)OCO3)[C@@H](NC(=O)c2ccc(-c3ccccc3)cc2)c2cc(OCCCO)ccc2N1C(=O)c1ccccc1 | 0.42 |
| CC(c1ccccc1)C(O)C1C=CC2C(=O)NC(=O)C2N1Nc1ccccn1 (stereo not given) | 0.903 |
| COc1ccc(C#Cc2ccc3c(c2)[C@]2(C(=O)N3)[C@H](c3ccc(O)cc3)N3[C@H](c4ccccc4)[C@H](c4ccccc4)OC(=O)[C@H]3[C@@H]2C(=O)NC[C@H](O)c2ccccc2)cc1 | 0.818 |
| O=C1O[C@H](c2ccccc2)[C@H](c2ccccc2)N2[C@H]1[C@@H](C(=O)O)[C@]1(C(=O)Nc3ccc(C#CC4(O)CCCCCC4)cc31)[C@H]2c1ccc(OCCO)cc1 | 0.535 |
| NCCCCCCNC(=O)[C@H]1C[C@H]2C(=O)NCC(=O)N2[C@H]1c1cccc(OCCO)c1 | 0.963 |
| C=CCOC(=O)[C@H]1[C@@H]2C(=O)O[C@@H](c3ccccc3)[C@@H](c3ccccc3)N2[C@@H](c2ccc(OCCOC(=O)[C@@H]3C[C@@H]4C(=O)NCC(=O)N4[C@@H]3c3ccc(O)cc3)cc2)[C@]12C(=O)Nc1ccccc12 | 0.609 |
| [N-]=[N+]=Nc1ccccc1C[C@]1(C(=O)NCCN2CCOCC2)N=C(c2ccc(OCCCO)cc2)O[C@H]1c1ccccc1 | 1.44 |

| SMILES | composite z-score |
| --- | --- |
| CC(C)N1C(=O)C[C@@](C(=O)NCc2ccccc2)(c2ccc([N+](=O)[O-])cc2)[C@H]1c1ccc(CO)cc1 | 1.99 |
| O=C1OCCC/C=C\[C@H]2OC34C=CCN(Cn5nnc6ccccc65)C(=O)[C@H]3N(CCCCCO)C(=O)[C@@H]4C12 (stereo not given in full) | -0.118 |
| NCCCCCNC(=O)[C@H]1C[C@H]2C(=O)NCC(=O)N2[C@H]1c1cccc(OCCO)c1 | 0.86 |
| CN1C=C(C(=O)OCCS(C)(=O)=O)C(C(=O)OCCS(C)(=O)=O)=CC(CCCO)=CC1C1CC1 (stereo not given) | -0.116 |
| COCCOC(=O)N1C(=O)[C@@]2(c3cc(C#CC4=CCCCC4)ccc31)[C@H](C(=O)NC[C@H](O)c1ccccc1)[C@H]1C(=O)O[C@H](c3ccccc3)[C@H](c3ccccc3)N1[C@@H]2c1ccc(O)cc1 | 0.949 |
| CCCCCCCCCCC(O)C1C=CC2C(=O)N(Cc3ccccc3)C(=O)C2N1n1cnnc1 (stereo not given) | 0.36 |
| Cc1ccccc1C(O)C1C=CC2C(=O)N(C)C(=O)C2N1N1CCCCC1 (stereo not given) | 1.65 |
| CC(=O)NCCCC[C@@H]1NC(=O)[C@@H]2C[C@H](C(=O)NCCCCCCNC(=O)CS)[C@H](c3ccc(O)cc3)N2C1=O | 1.15 |
| C=CCOC(=O)[C@H]1[C@@H]2C(=O)O[C@@H](c3ccccc3)[C@@H](c3ccccc3)N2[C@@H](c2ccc(OCCOC(=O)[C@@H]3C[C@@H]4C(=O)N5CCC[C@H]5C(=O)N4[C@@H]3c3ccc(O)cc3)cc2)[C@]12C(=O)Nc1ccccc12 | 0.808 |
| C=CCC(OC(C)=O)[C@@H]1[C@@H](N(Cc2ccc(-c3ccccc3)cc2)C(=O)Cc2ccc(OC)cc2)c2cc(OCCCO)ccc2N1C(=O)c1ccc2ccccc2n1 (stereo not given in full) | 0.589 |
| COC(=O)C(CC#Cc1ccc2c(c1)[C@]1(C(=O)N2)[C@H](C(=O)NC[C@H](O)c2ccccc2)[C@H]2C(=O)O[C@H](c3ccccc3)[C@H](c3ccccc3)N2[C@@H]1c1ccc(OCCO)cc1)C(=O)OC | 0.053 |
| COc1ccc(C(O)C2C=CC3C(=O)N(c4ccccc4)C(=O)C3N2Nc2ccc([N+](=O)[O-])cc2)cc1OCc1ccccc1 (stereo not given) | 0.979 |
| CC(=O)NCCCC[C@@H]1NC(=O)[C@@H]2C[C@H](C(=O)NCCCCN(C)C)[C@H](c3ccc(O)cc3)N2C1=O | 0.646 |
| CC(C)C(=C=CC[C@H](O)c1cccc(OCCO)c1)C[C@H](O)COCc1ccccc1 | 1.14 |
| CC(C)C(=C=CC[C@@H](O)c1ccccc1OCCO)C[C@@H](O)c1ccccn1 | -0.221 |
| O=C1O[C@@H](c2ccccc2)[C@@H](c2ccccc2)N2[C@@H](c3ccccc3OCCO)[C@]3(C(=O)Nc4ccc(C#CC5(O)CCCCCC5)cc43)[C@@H](C(=O)Nc3nc4ccccc4s3)[C@H]12 | 0.367 |
| C=CCN1C(=O)[C@]2(O[C@H](CCO)[C@@H]([Si](C)(C)c3ccc(OC)cc3)[C@@H]2C)c2cc(NC(=O)[C@H](C)O)ccc21 | 0.925 |
